# In ChEMBL document CHEMBL1961873, “Compounds: GSK PKIS; Assays: Nanosyn kinase panel” (2012):
# Several values for one entry are separate records, joined by “and”; a condition that tells them apart may be missing. Identical values can stand only once.
# Biological target: SRSF protein kinase 3 (Homo sapiens) (UniProt Q9UPE1)
# Details: at 1 µM
# 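Note: values are mean inhibition of MSSK1 (alias of SRPK3).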
# Chain of SRSF protein kinase 3 (Homo sapiens) (Q9UPE1 whole entry): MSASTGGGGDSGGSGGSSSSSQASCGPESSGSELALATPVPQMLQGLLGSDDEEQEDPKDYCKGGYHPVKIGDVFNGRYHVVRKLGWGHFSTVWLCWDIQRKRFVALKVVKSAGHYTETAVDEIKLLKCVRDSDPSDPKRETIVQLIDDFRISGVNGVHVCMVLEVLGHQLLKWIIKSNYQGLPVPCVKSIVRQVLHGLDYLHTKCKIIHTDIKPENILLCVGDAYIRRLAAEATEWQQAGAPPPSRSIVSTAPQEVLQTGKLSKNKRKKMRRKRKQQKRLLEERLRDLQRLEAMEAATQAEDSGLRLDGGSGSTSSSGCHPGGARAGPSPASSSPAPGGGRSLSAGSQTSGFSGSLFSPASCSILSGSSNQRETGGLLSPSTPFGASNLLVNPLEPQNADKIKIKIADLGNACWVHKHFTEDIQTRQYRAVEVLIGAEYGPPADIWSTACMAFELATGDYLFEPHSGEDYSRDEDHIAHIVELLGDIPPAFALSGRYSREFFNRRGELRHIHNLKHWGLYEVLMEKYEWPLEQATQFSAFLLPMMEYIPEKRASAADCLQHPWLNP
row,Compound,inhibition
1,O=C(O[C@H]1CN[C@H](C#Cc2cc3ncnc(Nc4ccc5c(cnn5Cc5ccccc5)c4)c3s2)C1)N1CCOCC1,-0.82%
2,Cn1c(-c2nonc2N)nc2cnccc21,-2.32%
3,Nc1ncnc2occ(-c3ccc(NC(=O)Nc4cc(C(F)(F)F)ccc4F)cc3)c12,49.1% and 43.5%
4,O=C(Nc1n[nH]c2nnc(-c3cccnc3)cc12)C1CC1,-4.68%
5,COc1ccc2ncn(-c3cc(O[C@H](C)c4ccccc4C(F)(F)F)c(C(N)=O)s3)c2c1,-0.79%
6,CCOc1ccc2c(-c3ccnc(Nc4cc(OC)cc(C(F)(F)F)c4)n3)cnn2n1,-0.23%
7,c1ccc(-c2n[nH]cc2-c2ccnc(-c3ccc(OCCn4ccnc4)cc3)c2)nc1,-1.72%
8,CCN1CCC(C(=O)Nc2n[nH]c3nnc(-c4cccc(F)c4F)cc23)CC1,-0.52%
9,Nc1nonc1-c1nc2cnccc2n1C1CC1,-1.03% and 0.65%
10,O=C1Nc2ccccc2/C1=C1\CCc2cc(O)ccc21,-0.36%
11,NC(=O)c1ccc2c(-c3ccnc(NCCCO)n3)c(-c3ccc(F)cc3)nn2c1,1.23%
12,NS(=O)(=O)c1ccc(N/N=C2\C(=O)Nc3cccc(CCc4ccncc4)c32)cc1,-0.36%
13,FC(F)(F)CNc1nccc(-c2cnn3ncccc23)n1,-0.66%
14,COc1ccc(-c2nn3ncccc3c2-c2ccnc(Nc3ccc(F)c(F)c3)n2)cc1,3.15%
15,c1cnn2ncc(-c3ccnc(NCCCN4CCOCC4)n3)c2c1,-0.57%
16,COc1cc(Nc2ncc(-c3ccccc3)o2)cc(OC)c1,1.14%
17,CCS(=O)(=O)c1ccc(OC)c(Nc2ncc(-c3cccc(C(C)=O)c3)o2)c1,0.97%
